Measurements reported in PubChem BioAssay AID686948 (National Center for Advancing Translational Sciences (NCATS), 2013).
Active and inactive are the calls of the source. The call rests on the fitted dose curve; in most records, active means well fitted inhibition curve with a large enough effect; inactive means flat fitted curve, though single readings scatter.

Molecular target: Tyrosine-protein kinase Yes (Homo sapiens) (UniProt P07947)
Assay: qHTS for small molecule inhibitors of Yes1 kinase: Confirmatory screen on the cherrypicks
Conditions: Recombinant Yes1, ADP-Glo luminescence, poly(E4Y) substrate
Text: The Src family of non-receptor protein tyrosine kinases contains nine members, including Yes1, Src, Fyn, Lyn, and […]. These kinases have important roles in a variety of cellular functions, such as cell proliferation, survival, and differentiation. Src, the most well characterized member of this family, has been previously identified as a proto-oncogene. […] In melanoma, it has been shown that Yes1, and not other family members, such as Src, is functionally involved in the malignant phenotype. Additionally, a recent study examining the downregulation of Yes1 by shRNA found significant effects on cell survival/growth for basal-like and Her2-positive breast cancers. Despite the potential for Yes1 to be a target for the above-described cancers, there are very few reports on the identification of potent and selective inhibitors of Yes1 kinase. Antagonists of Yes1 would further elucidate Yes1 biology and help to confirm whether Yes1 is a viable target for therapeutic intervention in a variety of cancers. A compound that inhibits Yes1 could be important for the treatment of various cancers in which Yes1 is highly expressed and can also be used as a tool compound to help further elucidate Yes1 biology. To that end, we have developed a sensitive HTS biochemical assay for Yes1 activity. This assay was screened against several small compound libraries to look for modulators of activity. Inhibition is the desired output for this assay. NIH Molecular Libraries Probe Production Centers Network [MLPCN] NIH Chemical Genomics Center [NCGC] MLPCN Grant: MH084681
Two microliter of Yes1 enzyme (columns 1-2, 5-48; Millipore, Billerica, MA) are dispensed into Greiner, white solid-bottom 1536-well assay plates; columns 3 and 4 receive buffer without Yes1 as a control for maximum inhibition. Compounds (23 nL) are then transferred via Kalypsys pin tool equipped with 1536-pin array (10 nL slotted pins, V&P Scientific, San Diego, CA). The library compounds are in columns 5-48 and columns 1-4 serve as controls with DMSO in columns 1, 3 and 4 and 10 mM 1:3 fold serial of dasatinib in column 2. Following addition of compound and a 20 minute incubation, 1 uL of substrate (ATP and poly-E4Y from Sigma-Aldrich, St. Louis, MO) is added, and the biochemical reaction is allowed to progress for 60 minutes at room temperature. The production of ADP is then quantified by the ADP-Glo Kit (Promega, Madison, WI). First, 2 uL of the first kit reagent is added, and the reaction is incubated for 45 minutes; then, 4 uL of the second kit reagent are added and the reaction is incubated for 30 minutes at which time the luminescence is read on a Viewlux plate reader (Perkin-Elmer, Waltham, MA). The final concentration of reagents in the reaction are 4 nM Yes1, 0.1 mM ATP, 100 uM EGTA, 10 mM MgCl2, 0.3 mg/mL poly(E4Y), 50 mM Tris pH 7.5, 1 mM DTT, 150 mM NaCl, 0.01% Brij-35, and 5% glycerol. Data are normalized to DMSO-treated control columns with (maximum signal) and without (minimum signal) enzyme.

Tyrosine-protein kinase Yes (Homo sapiens), sequence (P07947 whole entry, looked up): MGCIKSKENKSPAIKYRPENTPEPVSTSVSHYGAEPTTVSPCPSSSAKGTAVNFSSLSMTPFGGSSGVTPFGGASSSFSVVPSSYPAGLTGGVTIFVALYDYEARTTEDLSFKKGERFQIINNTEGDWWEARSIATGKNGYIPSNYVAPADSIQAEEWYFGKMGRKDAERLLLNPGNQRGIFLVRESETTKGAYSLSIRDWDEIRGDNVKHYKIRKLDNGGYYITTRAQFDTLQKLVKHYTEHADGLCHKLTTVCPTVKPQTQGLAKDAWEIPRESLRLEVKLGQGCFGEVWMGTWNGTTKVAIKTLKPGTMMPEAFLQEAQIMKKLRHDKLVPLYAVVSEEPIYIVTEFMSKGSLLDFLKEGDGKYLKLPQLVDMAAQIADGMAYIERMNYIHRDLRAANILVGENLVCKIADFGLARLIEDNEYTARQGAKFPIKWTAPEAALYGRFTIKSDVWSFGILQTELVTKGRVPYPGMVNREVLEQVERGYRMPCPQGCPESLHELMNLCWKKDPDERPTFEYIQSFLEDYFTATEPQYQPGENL

Potency, active:
Cc1ccc(C(=O)Nc2cccc(C(F)(F)F)c2)cc1-c1ccc2nc(NCCN3CCOCC3)ncc2c1 0.7 nM, CCN(CC)CCOc1ccc(Nc2ncc3cc(-c4c(Cl)cccc4Cl)c(=O)n(C)c3n2)cc1 0.4 nM, NC(=O)Nc1cc(-c2ccc(CN3CCOCC3)c(F)c2)sc1C(=O)N[C@H]1CCCNC1 1.7 nM, CN1CCC(CNc2ccc3ncc(-c4cccc(OC(F)(F)F)c4)n3n2)CC1 2770 nM, CC(NCc1ccc2c(c1)nc(NC(=O)c1ccc(-c3cn[nH]c3)s1)n2CC(C)(C)O)C(C)(C)C (stereo unspecified) 1.7 nM, CC(C)Oc1cc(Nc2nc(N[C@@H](C)c3ccc(F)cn3)ncc2Cl)[nH]n1 39.1 nM
